This is part of a sample that, as a whole, favours compounds with a hit. Of some 83,000 tested, about 20% had one in any assay.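 Activity criterion: percent growth below 10, measured after cells in 96-well plates were exposed to a single compound concentration for 48 hours.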 A number with no mark means an inactive call. Calls of active or inactive are those of the source.

What all share (assay): NCI-60 one-dose screen, 48 h (100 = growth as untreated, 0 = no growth, -100 = all killed)
What all share (conditions): 10 µM unless noted

Assay [1] has as its system HCT-15 colon.
Assay [2] relates to HT29 colon.
Assay [3] concerns SNB-75 CNS.
In assay [4] the test system is SNB-19 CNS.
Assay [5] concerns U251 CNS.
For assay [6], the system named is PC-3 prostate.
The test system of assay [7] is SK-MEL-5 melanoma.
Assay [8] deals with UACC-62 melanoma.
In assay [9] the test system is LOX IMVI melanoma.
Assay [10] deals with SK-MEL-28 melanoma.
The test system of assay [11] is SK-MEL-2 melanoma.
In assay [12] the test system is SN12C renal.
The subject of assay [13] is UO-31 renal.
In assay [14] the test system is TK-10 renal.
In assay [15] the test system is ACHN renal.
The subject of assay [16] is CAKI-1 renal.
The test system of assay [17] is A498 renal.
Assay [18] deals with CCRF-CEM leukemia.
Assay [19] concerns MOLT-4 leukemia.
Assay [20] deals with EKVX NSCLC.

For the molecule `CC(=O)c1cc(C(=O)N2c3ccccc3Sc3ccccc32)n2c1ccc1ccccc12`, the growth in assay [1] is 41.6%; in assay [2], 30%; in assay [3], 38.7%; in assay [4], 57.8%; in [5], 48.6%; in assay [6], 46.1%. Moreover, the growth in [7] is 44.1%; in assay [8], 33.9%; in assay [9], 58.9%; in assay [10], 61.1%; in assay [11], 38.3%; in assay [12], 86.7%. The growth was 64.6% in [13]; 107% in assay [14]; 50.1% in assay [15]; 46.8% in assay [16]; 30.1% in [17]; 35.9% in [18]. In addition, the growth in assay [19] was 54.7%.
Regarding `CCN1CCN(c2ccc(NC(=O)Nc3ccc4c(ccn4-c4ccnc(C(=O)NC)c4)c3)cc2C(F)(F)F)CC1`, the growth is 9.57% (active) in assay [1]; -44.5% (active) in assay [2]; 43.7% in assay [3]; 81% in assay [4]; 44.7% in assay [5]; 52.6% in [6]. In addition, the growth in [7] was 67.4%; in assay [8], 92.8%; in assay [9], -87.7% (active); in assay [10] it was -81% (active); in [11] it was 94.8%; in [12] it was 90.8%. For the same molecule, the growth in assay [13] is 71%; in assay [14], 113%; in [15] it was 74.7%; in assay [16], 79.3%; in [17], 81.1%; in [18] it was 7.75% (active). Moreover, the growth in assay [19] is 10.9%.
Turning to `Cn1cc(-c2nn3cc(-c4ccncc4)nc3s2)c2cc(Br)ccc21`, the growth in assay [1] was 18%; in assay [2] it was 4.54% (active); in assay [3] it was 45.9%; in assay [4], 81.7%; in assay [5], 54.7%; in [6], 30.2%. In addition, the growth in assay [7] is 57.9%; in [8], 61.5%; in assay [9], 52.5%; in assay [10], 94.2%; in [11] it was 75.2%; in assay [20], 45.7%. Also, the growth was 39.3% in assay [13]; 113% in assay [14]; 68.9% in assay [15]; 56.5% in [16]; 81.4% in [17]; 29.7% in [18]. Also, in assay [19], the growth is 12.9%.
Consider `Cn1cc(C2=C(c3coc4cc(Br)ccc34)C(=O)NC2=O)c2ccccc21`, for which the growth was 37.3% in assay [1]; 51.7% in assay [2]; 10.5% in assay [3]; 90.7% in [4]; 83.7% in [5]; 69.3% in assay [6]. Besides, the growth was 89.6% in [7]; 60.1% in [8]; 69.2% in [9]; 88.6% in assay [10]; 96.5% in [11]; 95.7% in [12]. Further, the growth in assay [13] is 52.5%; in assay [14], 101%; in [15], 88.2%; in [16], 50.5%; in assay [17], 79.8%; in assay [19], 52.9%.
For the molecule `CCN(CC)c1ccc(/C=N/NC(=O)c2ccc(S(N)(=O)=O)cc2)cc1`, the growth in assay [1] was 20.4%; in [2], 30.8%; in [3] it was 71.1%; in assay [4], 36.9%; in assay [5] it was 33.5%; in assay [6] it was 43.8%. Further, the growth in assay [7] was -0.119% (active); in [8], 15.7%; in [9], 0.095% (active); in [10], 22.5%; in [11] it was 38.7%; in [12], 35.9%. Besides, the growth in assay [13] is 13.3%; in [14], 42.9%; in assay [15], 14.6%; in [16], 23%; in [18] it was 15.4%; in [19], 14.2%.
As for `C#Cc1nc(/C=C/C(=O)NO)cs1`, the growth in [1] is 76.3%; in [2], 7.85% (active); in assay [3], -94.4% (active); in assay [4], 93.4%; in assay [5], -5.41% (active); in assay [6], 70.5%. Besides, the growth in [7] was 63.3%; in assay [8], 57.9%; in assay [9], -90.7% (active); in assay [10], 60.9%; in assay [11], 81.5%; in assay [12], 91.6%. Further, the growth in assay [13] was -94% (active); in assay [14], 43%; in assay [15], -81.9% (active); in assay [16], -94.9% (active); in [18], -45.7% (active); in assay [19], -45.3% (active).
As to `O=S1SC(c2ccccc2)=NN1c1cc(F)cc(F)c1` (centres undefined), the growth in [1] is 28.7%; in assay [2] it was 98.9%; in assay [3], 74.9%; in [4], 49.8%; in [5], 20.3%; in [6] it was 13.3%. The growth is 50.4% in assay [7]; 29.1% in assay [8]; 38.1% in [9]; 46.4% in [10]; 68.1% in [11]; 33.1% in assay [12]. Also, the growth in assay [13] is 22.7%; in assay [14] it was 85.8%; in assay [15] it was 51.5%; in assay [16], 52.4%; in assay [17] it was 12.7%; in assay [18] it was 18.8%. For the same molecule, the growth in [19] is 17.5%.
As for `COC(=O)[C@@H](Cc1c[nH]c2ccccc12)NC(=O)CCCCOc1cc(O)c2c(=O)cc(-c3ccccc3)oc2c1`, the growth in assay [1] was 80.8%; in assay [2], 107%; in assay [3], 72.3%; in [4] it was 89.4%; in [5], 92.2%; in [6], 73.6%. For the same molecule, the growth in [7] was -97.8% (active); in assay [8] it was 66.3%; in assay [9] it was 54.7%; in [10], 101%; in assay [11], 90.5%; in [12], 95.2%. Moreover, the growth in assay [13] was 68.8%; in [14], 132%; in [15], 91.8%; in assay [16], 71.9%; in assay [17], 70%; in assay [18], 83.1%. The growth in assay [19] was 65.1%.
